The sample as a whole holds a higher share of the strongest signals than the screen did.
What was measured:
Assay in all cases: glycan array binding signal (z-score within array); higher = stronger binding
Conditions in all cases: glycan notation: IUPAC condensed, linker removed
[1] = target: Gal(b1-4)GlcNAc(b1-3)Gal(b1-4)GlcNAc
How it was run: (§1)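 Negative Z-scores can be read as non-binding. The Z-score is calculated within each array and then averaged across arrays of one protein sequence at different concentrations or buffers and across linkers. Arrays, 3228 in all, were curated from the Consortium for Functional Glycomics database and kept only where the protein sequence was available.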

[2] = target: Gal(b1-4)GlcNAc(b1-3)Gal(b1-4)GlcNAc(b1-2)Man(a1-3)[Gal(b1-4)GlcNAc(b1-3)Gal(b1-4)GlcNAc(b1-2)Man(a1-6)]Man(b1-4)GlcNAc(b1-4)[Fuc(a1-6)]GlcNAc
How it was run: as §1

[3] = target: Gal(b1-4)GlcNAc(b1-3)Gal(b1-4)GlcNAc(b1-3)Gal(b1-4)GlcNAc(b1-3)Gal(b1-4)GlcNAc(b1-2)Man(a1-3)[Gal(b1-4)GlcNAc(b1-3)Gal(b1-4)GlcNAc(b1-3)Gal(b1-4)GlcNAc(b1-3)Gal(b1-4)GlcNAc(b1-2)Man(a1-6)]Man(b1-4)GlcNAc(b1-4)GlcNAc
How it was run: as §1

[4] = target: Gal(b1-4)GlcNAc(b1-3)Gal(b1-4)GlcNAc(b1-3)Gal(b1-4)GlcNAc(b1-3)Gal(b1-4)GlcNAc(b1-2)Man(a1-3)[Gal(b1-4)GlcNAc(b1-3)Gal(b1-4)GlcNAc(b1-3)Gal(b1-4)GlcNAc(b1-3)Gal(b1-4)GlcNAc(b1-2)Man(a1-6)]Man(b1-4)GlcNAc(b1-4)[Fuc(a1-6)]GlcNAc
How it was run: as §1

[5] = target: Gal(b1-4)GlcNAc(b1-3)Gal(b1-4)GlcNAc(b1-3)Gal(b1-4)GlcNAc(b1-3)Gal(b1-4)GlcNAc(b1-2)[Gal(b1-4)GlcNAc(b1-3)Gal(b1-4)GlcNAc(b1-3)Gal(b1-4)GlcNAc(b1-3)Gal(b1-4)GlcNAc(b1-6)]Man(a1-6)[Gal(b1-4)GlcNAc(b1-3)Gal(b1-4)GlcNAc(b1-3)Gal(b1-4)GlcNAc(b1-3)Gal(b1-4)GlcNAc(b1-2)Man(a1-3)]Man(b1-4)GlcNAc(b1-4)[Fuc(a1-6)]GlcNAc
How it was run: as §1

[6] = target: Gal(b1-4)GlcNAc(b1-3)Gal(b1-4)GlcNAc(b1-3)Gal(b1-4)GlcNAc(b1-3)Gal(b1-4)GlcNAc(b1-3)Gal(b1-4)GlcNAc(b1-2)[Gal(b1-4)GlcNAc(b1-3)Gal(b1-4)GlcNAc(b1-3)Gal(b1-4)GlcNAc(b1-3)Gal(b1-4)GlcNAc(b1-3)Gal(b1-4)GlcNAc(b1-6)]Man(a1-6)[Gal(b1-4)GlcNAc(b1-3)Gal(b1-4)GlcNAc(b1-3)Gal(b1-4)GlcNAc(b1-3)Gal(b1-4)GlcNAc(b1-3)Gal(b1-4)GlcNAc(b1-2)Man(a1-3)]Man(b1-4)GlcNAc(b1-4)[Fuc(a1-6)]GlcNAc
How it was run: as §1

[7] = target: Gal(b1-4)GlcNAc6P
How it was run: as §1

[8] = target: Gal6S(b1-4)GlcNAc6S
How it was run: as §1

[9] = target: Glc(b1-6)Glc
How it was run: as §1

[10] = target: GlcA3S(b1-3)Gal(b1-4)GlcNAc(b1-2)Man
How it was run: as §1

[11] = target: GlcNAc(a1-4)Gal(b1-4)GlcNAc(b1-3)Gal(b1-4)GlcNAc(b1-3)Gal(b1-4)GlcNAc
How it was run: as §1

[12] = target: GlcNAc(b1-3)Gal(b1-4)GlcNAc
How it was run: as §1

[13] = target: GlcNAc(b1-4)Gal(b1-4)GlcNAc
How it was run: as §1

[14] = target: Kdn(a2-6)Gal(b1-4)GlcNAc
How it was run: as §1

[15] = target: Man(a1-2)Man(a1-2)Man(a1-3)Man
How it was run: as §1

[16] = target: Neu5Ac(a2-3)Gal(b1-3)GlcNAc(b1-3)Gal(b1-4)GlcNAc
How it was run: as §1

[17] = target: Neu5Ac(a2-3)Gal(b1-4)GlcNAc
How it was run: as §1

[18] = target: Neu5Ac(a2-3)Gal(b1-4)[Fuc(a1-3)]GlcNAc(b1-6)[Gal(b1-3)]GalNAc
How it was run: as §1

[19] = target: Neu5Ac(a2-6)GalNAc
How it was run: as §1

[20] = target: Neu5Ac(a2-8)Neu5Ac
How it was run: as §1

[21] = target: Neu5Ac(a2-8)Neu5Ac(a2-8)Neu5Ac
How it was run: as §1

[22] = target: Neu5Ac(b2-6)GalNAc
How it was run: as §1

[23] = target: Neu5Gc(a2-3)Gal(b1-3)[Fuc(a1-4)]GlcNAc
How it was run: as §1

[24] = target: Neu5Gc(a2-8)Neu5Ac(a2-3)Gal(b1-4)GlcNAc
How it was run: as §1

B1: SGC, Q9M345 (protein)
chain: QNLNFTYNGFHPPLTDISLQGLATVTPNGLLKLTNTSVQKTGHAFCTERIRFKDSQNGNVSSFSTTFVFAIHSQIPTLSGHGIAFVVAPTLGLPFALPSQYIGLFNISNNGNDTNHIFAVEFDTIQSSEFGDPNDNHVGIDLNGLRSANYSTAGYRDDHDKFQNLSLISRKRIQVWIDYDNRSHRIDVTVAPFDSDKPRKPLVSYVRDLSSILLEDMYVGFSSATGSVLSEHFLVGWSFRLNGEAPMLSLSKLPKLPRFEPRRIS
- glycan array binding signal (z-score) [1]: -0.296
- glycan array binding signal (z-score) [2]: 4.81
- glycan array binding signal (z-score) [3]: 4.57
- glycan array binding signal (z-score) [4]: 5.27
- glycan array binding signal (z-score) [5]: 8.45
- glycan array binding signal (z-score) [6]: 5.39
- glycan array binding signal (z-score) [7]: -0.448
- glycan array binding signal (z-score) [8]: 0.254
- glycan array binding signal (z-score) [9]: -0.344
- glycan array binding signal (z-score) [10]: -0.501
- glycan array binding signal (z-score) [11]: -0.351
- glycan array binding signal (z-score) [12]: -0.367
- glycan array binding signal (z-score) [13]: -0.349
- glycan array binding signal (z-score) [14]: -0.393
- glycan array binding signal (z-score) [15]: -0.36
- glycan array binding signal (z-score) [16]: -0.413
- glycan array binding signal (z-score) [17]: -0.311
- glycan array binding signal (z-score) [18]: 8.35
- glycan array binding signal (z-score) [19]: -0.34
- glycan array binding signal (z-score) [20]: -0.356
- glycan array binding signal (z-score) [21]: -0.347
- glycan array binding signal (z-score) [22]: -0.286
- glycan array binding signal (z-score) [23]: -0.349
- glycan array binding signal (z-score) [24]: -0.365
